Data: the supplement of paper PMC10849652
Of roughly 7,900 targets only a part is listed; those with a hit were picked by preference. About 0.6% of all pairs of compound and target were hits.

How the values were obtained:
Test in all cases: log2 fold change, soluble protein after heating vs DMSO (PISA); higher = thermal stabilisation; K562 cells, 10 uM, 30 min; active = over 0.2 and 3.5 SD of the protein, either way, in both replicates (recomputed)
[1] = compound: COC1=CC=C(C=C1)CN2C=CC3=C2C=C(C=C3)C(=O)NO
Outline: (§1)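 K562 cells at 2×10^6 cells/mL were given 10 μM compound for 30 min. Aliquots then went through 3 min of heating across 48°C-58°C, were pooled, and were extracted in PBS with 0.5% NP-40 at 4°C, and the supernatant after 21,000xg for 90 min was quantified by TMTpro 16plex LC-MS/MS with channel sums equalised. Thermal stability relative to control samples, from duplicates, is given as log2 fold change.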

[2] = compound: CON(C)C(=O)N1N=C(c2cc(F)ccc2F)S[C@@]1(CCCN)c1ccccc1 [filanesib]
Outline: as §1

[3] = compound: CO[C@H]1C[C@@H]2CC[C@@H](C)[C@@](O)(O2)C(=O)C(=O)N2CCCC[C@H]2C(=O)O[C@H]([C@H](C)C[C@@H]2CC[C@H](n3cnnn3)[C@H](OC)C2)CC(=O)[C@H](C)/C=C(\C)[C@@H](O)[C@@H](OC)C(=O)[C@H](C)C[C@H](C)/C=C/C=C/C=C/1C [zotarolimus]
Outline: as §1

[4] = compound: COc1cc(C(=O)O)ccc1NC(=O)[C@@H]1N[C@@H](CC(C)(C)C)[C@](C#N)(c2ccc(Cl)cc2F)[C@H]1c1cccc(Cl)c1F [idasanutlin]
Outline: as §1

[5] = compound: COc1cc(Nc2ncc3c(n2)-c2ccc(Cl)cc2C(c2c(F)cccc2OC)=NC3)ccc1C(=O)O [alisertib]
Outline: as §1

[6] = compound: COc1cc2nc(-c3cc(F)ccc3O)nc(N[C@@H]3CNC[C@H]3C(C)(C)O)c2cc1OC
Outline: as §1

[7] = compound: COc1cc2ncnc(Nc3ccc(F)c(Cl)c3)c2cc1OCCCN1CCOCC1 [gefitinib]
Outline: as §1

[8] = compound: COc1cccc2cc(-c3nc([C@H]4CC[C@H](C(=O)O)CC4)n4ncnc(N)c34)[nH]c12
Outline: as §1

[9] = compound: CS(=O)(=O)CCNCc1ccc(-c2ccc3ncnc(Nc4ccc(OCc5cccc(F)c5)c(Cl)c4)c3c2)o1 [lapatinib]
Outline: as §1

[10] = compound: CS(=O)(=O)N1CCN(Cc2cc3nc(-c4cccc5[nH]ncc45)nc(N4CCOCC4)c3s2)CC1 [pictilisib]
Outline: as §1

Measured: log2 fold change

SRSF3 (UniProt P84103)
Chain of UniProt P84103 (P84103 whole entry, looked up): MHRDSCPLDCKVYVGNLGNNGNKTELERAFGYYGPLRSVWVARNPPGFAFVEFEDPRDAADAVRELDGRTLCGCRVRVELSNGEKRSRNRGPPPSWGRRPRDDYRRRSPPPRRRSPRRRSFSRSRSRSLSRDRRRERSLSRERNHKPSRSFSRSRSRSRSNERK
inactive: [1] -0.226 | [2] 0.193 | [3] -0.054 | [4] 0.217 | [5] -0.101 | [6] -0.011 | [7] -0.026 | [8] -0.009 | [9] -0.006 | [10] -0.018

ST3GAL2 (UniProt Q16842)
Chain of UniProt Q16842 (Q16842 whole entry, looked up): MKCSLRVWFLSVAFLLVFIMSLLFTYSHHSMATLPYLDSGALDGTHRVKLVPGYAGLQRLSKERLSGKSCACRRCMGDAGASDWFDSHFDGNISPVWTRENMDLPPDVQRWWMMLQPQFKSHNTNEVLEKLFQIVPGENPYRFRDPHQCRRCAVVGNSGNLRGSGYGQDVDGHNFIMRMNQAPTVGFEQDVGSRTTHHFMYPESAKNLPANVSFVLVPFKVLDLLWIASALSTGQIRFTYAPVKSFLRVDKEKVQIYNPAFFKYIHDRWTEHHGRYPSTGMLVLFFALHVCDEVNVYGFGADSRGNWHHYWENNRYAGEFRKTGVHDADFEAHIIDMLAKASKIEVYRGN
inactive: [1] 0.087 | [2] 0.124 | [3] 0.092 | [4] 0.075 | [5] -0.134 | [6] 0.1 | [7] 0.187 | [8] -0.043 | [9] 0.17 | [10] 0.102

TGFBRAP1 (UniProt Q8WUH2)
inactive: [1] 0.092 | [2] -0.006 | [3] -0.031 | [4] -0.137 | [5] 0.046 | [6] 0.092 | [7] 0.047 | [8] -0.103 | [9] -0.098 | [10] -0.136

STAT5A (UniProt P42229)
inactive: [1] 0.034 | [2] 0.018 | [3] 0.094 | [4] 0.032 | [5] -0.056 | [6] 0.009 | [7] 0.047 | [8] -0.128 | [9] 0 | [10] -0.096

SMARCAD1 isoform 2 (UniProt Q9H4L7)
Chain of UniProt Q9H4L7 (Q9H4L7 whole entry, looked up): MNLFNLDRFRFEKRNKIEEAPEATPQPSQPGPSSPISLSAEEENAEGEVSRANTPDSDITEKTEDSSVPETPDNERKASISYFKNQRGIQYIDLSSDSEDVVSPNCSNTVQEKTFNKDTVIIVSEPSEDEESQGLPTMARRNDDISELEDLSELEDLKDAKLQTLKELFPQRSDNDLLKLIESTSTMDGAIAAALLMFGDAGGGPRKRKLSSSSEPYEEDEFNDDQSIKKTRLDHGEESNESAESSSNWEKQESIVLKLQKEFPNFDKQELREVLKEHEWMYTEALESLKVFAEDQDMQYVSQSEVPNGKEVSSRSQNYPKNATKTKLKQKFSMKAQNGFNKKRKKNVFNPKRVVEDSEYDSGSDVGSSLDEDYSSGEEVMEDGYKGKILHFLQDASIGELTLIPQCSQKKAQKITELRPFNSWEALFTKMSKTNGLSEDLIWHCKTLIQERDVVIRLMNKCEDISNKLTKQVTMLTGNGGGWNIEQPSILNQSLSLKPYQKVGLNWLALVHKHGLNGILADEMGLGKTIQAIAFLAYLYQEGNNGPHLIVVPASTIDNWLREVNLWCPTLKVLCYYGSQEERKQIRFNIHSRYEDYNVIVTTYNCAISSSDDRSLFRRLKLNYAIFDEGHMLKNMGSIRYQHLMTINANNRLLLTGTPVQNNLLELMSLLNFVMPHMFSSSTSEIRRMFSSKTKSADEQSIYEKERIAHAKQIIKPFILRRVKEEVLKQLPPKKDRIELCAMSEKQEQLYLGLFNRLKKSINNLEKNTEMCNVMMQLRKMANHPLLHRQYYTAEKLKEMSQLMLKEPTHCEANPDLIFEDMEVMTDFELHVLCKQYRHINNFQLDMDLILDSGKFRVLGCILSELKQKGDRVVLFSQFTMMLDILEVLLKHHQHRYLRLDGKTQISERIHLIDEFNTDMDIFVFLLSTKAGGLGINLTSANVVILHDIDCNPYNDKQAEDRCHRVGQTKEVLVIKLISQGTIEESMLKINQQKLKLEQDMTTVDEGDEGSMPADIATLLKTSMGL
inactive: [1] 0.027 | [2] -0.098 | [3] 0.028 | [4] -0.073 | [5] -0.026 | [6] 0.06 | [7] -0.062 | [8] -0.004 | [9] 0.026 | [10] 0.07

TIMM13 (UniProt Q9Y5L4)
Chain of UniProt Q9Y5L4 (Q9Y5L4 whole entry, looked up): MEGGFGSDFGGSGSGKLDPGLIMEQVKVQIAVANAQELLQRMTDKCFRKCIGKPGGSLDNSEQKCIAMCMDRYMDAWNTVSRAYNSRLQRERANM
inactive: [1] 0.206 | [2] -0.091 | [3] 0.042 | [4] -0.043 | [5] -0.006 | [7] -0.002 | [8] -0.01 | [9] 0.027 | [10] -0.056
active: [6] -0.3

SRRM2 (UniProt Q9UQ35)
inactive: [1] 0.018 | [2] 0.097 | [3] 0.05 | [4] 0.166 | [5] -0.121 | [6] -0.293 | [7] 0.018 | [8] 0.028 | [9] 0.01 | [10] 0.117

SP100 isoform 4 (UniProt P23497)
Chain of UniProt P23497 (P23497 whole entry, looked up): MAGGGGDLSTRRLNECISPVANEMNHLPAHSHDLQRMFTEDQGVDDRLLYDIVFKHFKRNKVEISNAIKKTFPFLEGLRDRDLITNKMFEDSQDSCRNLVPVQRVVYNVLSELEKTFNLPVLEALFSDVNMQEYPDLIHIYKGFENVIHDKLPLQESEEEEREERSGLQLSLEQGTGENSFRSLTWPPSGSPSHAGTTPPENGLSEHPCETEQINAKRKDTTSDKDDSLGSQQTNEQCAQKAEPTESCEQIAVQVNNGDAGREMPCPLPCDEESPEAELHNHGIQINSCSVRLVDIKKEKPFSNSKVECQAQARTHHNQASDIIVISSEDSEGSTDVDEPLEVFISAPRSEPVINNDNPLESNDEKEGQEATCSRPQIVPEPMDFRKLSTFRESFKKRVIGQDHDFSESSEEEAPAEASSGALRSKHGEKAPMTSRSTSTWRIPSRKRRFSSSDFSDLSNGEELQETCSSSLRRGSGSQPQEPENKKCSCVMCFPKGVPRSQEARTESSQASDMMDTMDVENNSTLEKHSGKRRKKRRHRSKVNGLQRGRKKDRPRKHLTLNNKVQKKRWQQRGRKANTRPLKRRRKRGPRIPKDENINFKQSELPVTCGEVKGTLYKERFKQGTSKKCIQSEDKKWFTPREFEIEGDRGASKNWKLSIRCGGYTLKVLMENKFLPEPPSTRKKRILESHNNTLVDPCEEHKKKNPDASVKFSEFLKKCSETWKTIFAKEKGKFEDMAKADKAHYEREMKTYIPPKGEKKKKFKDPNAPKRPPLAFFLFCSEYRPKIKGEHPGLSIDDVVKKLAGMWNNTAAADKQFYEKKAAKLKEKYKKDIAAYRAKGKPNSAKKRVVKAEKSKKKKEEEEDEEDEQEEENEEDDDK
active: [6] -0.242
inactive: [1] 0.05 | [2] 0 | [3] 0.013 | [4] -0.022 | [5] -0.026 | [7] 0.024 | [8] 0.036 | [9] 0.188 | [10] 0.013

SPG11 (UniProt Q96JI7)
inactive: [1] -0.232 | [2] 0.158 | [3] -0.415 | [4] -0.118 | [5] 0.388 | [6] 0.14 | [7] -0.032 | [8] 0.331 | [9] -0.167 | [10] 0.401

SYNE2 isoform 2 (UniProt Q8WXH0)
inactive: [1] 0.112 | [2] 0.048 | [3] -0.057 | [4] -0.185 | [5] -0.054 | [6] 0.34 | [7] 0.078 | [8] -0.004 | [9] -0.133 | [10] 0.205

SMG1 (UniProt Q96Q15)
inactive: [1] -0.142 | [2] 0.061 | [3] -0.001 | [4] -0.038 | [5] -0.002 | [6] 0.055 | [7] 0.008 | [8] -0.047 | [9] 0.003 | [10] 0.018

SRSF11 (UniProt Q05519)
inactive: [1] 0.084 | [2] 0.093 | [3] 0.012 | [4] -0.021 | [5] -0.079 | [6] 0.017 | [7] 0.023 | [8] 0.018 | [9] 0 | [10] -0.164

SRP72 (UniProt O76094)
inactive: [1] 0.003 | [2] 0.075 | [3] 0.048 | [4] -0.045 | [5] -0.131 | [6] 0.023 | [7] 0.007 | [8] -0.235 | [9] -0.043 | [10] 0

SP1 (UniProt P08047)
inactive: [1] -0.064 | [2] 0.022 | [3] -0.033 | [4] -0.002 | [5] -0.025 | [6] -0.007 | [7] -0.043 | [8] 0.005 | [9] -0.004 | [10] 0.142

STK4 (UniProt Q13043)
inactive: [1] -0.031 | [2] -0.034 | [3] -0.025 | [4] 0.01 | [5] -0.047 | [6] 0.099 | [7] -0.007 | [8] 0.015 | [9] -0.036 | [10] 0.02

TAOK1 (UniProt Q7L7X3)
inactive: [1] -0.046 | [2] 0.054 | [3] -0.032 | [4] 0.031 | [5] 0.043 | [6] -0.088 | [7] 0.033 | [8] 0.011 | [9] 0.014 | [10] -0.043

STARD9 (UniProt Q9P2P6)
inactive: [1] -0.037 | [2] -0.028 | [3] 0.098 | [4] -0.035 | [5] 0.096 | [6] 0.058 | [7] -0.132 | [8] -0.185 | [9] 0.154 | [10] 0.008

SUCLA2 (UniProt Q9P2R7)
inactive: [1] -0.004 | [2] -0.096 | [3] 0.01 | [4] -0.074 | [5] 0.104 | [6] 0.093 | [7] 0.022 | [8] 0.018 | [9] -0.05 | [10] 0.109

TEX264 (UniProt Q9Y6I9)
Chain of UniProt Q9Y6I9 (Q9Y6I9 whole entry, looked up): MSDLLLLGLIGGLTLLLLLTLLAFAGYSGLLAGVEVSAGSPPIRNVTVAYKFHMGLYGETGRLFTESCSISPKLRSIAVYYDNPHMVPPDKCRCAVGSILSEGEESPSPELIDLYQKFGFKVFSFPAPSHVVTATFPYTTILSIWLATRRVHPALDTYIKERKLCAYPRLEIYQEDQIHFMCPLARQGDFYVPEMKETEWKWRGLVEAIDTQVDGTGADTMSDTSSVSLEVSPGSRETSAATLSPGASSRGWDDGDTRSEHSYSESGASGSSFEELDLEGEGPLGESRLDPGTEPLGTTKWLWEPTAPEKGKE
inactive: [1] 0.07 | [2] -0.169 | [3] 0.059 | [4] -0.076 | [5] -0.042 | [6] 0.163 | [7] 0.164 | [8] -0.046 | [9] 0.421 | [10] 0.321

SULT1A1 (UniProt P50225)
inactive: [1] 0.161 | [2] 0.034 | [3] 0.042 | [4] -0.02 | [5] 0.056 | [6] 0.046 | [7] 0.062 | [8] -0.03 | [9] 0.026 | [10] 0.138

SURF2 (UniProt Q15527)
Chain of UniProt Q15527 (Q15527 whole entry, looked up): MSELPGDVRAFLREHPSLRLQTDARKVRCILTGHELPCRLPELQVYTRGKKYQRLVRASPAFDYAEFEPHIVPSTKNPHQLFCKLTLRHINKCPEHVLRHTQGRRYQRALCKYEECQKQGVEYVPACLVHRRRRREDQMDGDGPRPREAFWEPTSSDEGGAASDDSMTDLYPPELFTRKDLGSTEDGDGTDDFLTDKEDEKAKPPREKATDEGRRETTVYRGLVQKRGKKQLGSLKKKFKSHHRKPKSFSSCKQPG
inactive: [1] 0.038 | [2] 0.014 | [3] 0.055 | [4] 0.054 | [5] -0.133 | [6] 0.023 | [7] 0.028 | [8] -0.034 | [9] 0.006 | [10] -0.07

STK11IP (UniProt Q8N1F8)
inactive: [1] -0.029 | [2] 0.042 | [3] 0.195 | [4] 0.044 | [5] -0.131 | [6] -0.172 | [7] -0.072 | [8] -0.139 | [9] -0.088 | [10] 0.117

SMC5 (UniProt Q8IY18)
inactive: [1] -0.055 | [2] 0.009 | [3] -0.032 | [4] -0.081 | [5] 0.047 | [6] 0.009 | [7] 0.034 | [8] 0.028 | [9] 0.018 | [10] 0.024

SPART (UniProt Q8N0X7)
inactive: [1] -0.073 | [2] 0.011 | [3] 0.02 | [4] 0.03 | [5] -0.009 | [6] 0.067 | [7] 0.054 | [8] -0.028 | [9] -0.015 | [10] 0.05

TJP2 isoform 7 (UniProt Q9UDY2)
inactive: [1] 0.019 | [2] 0.093 | [3] 0.068 | [4] -0.017 | [5] -0.151 | [6] -0.091 | [7] 0.042 | [8] 0.012 | [9] 0.008 | [10] 0.067

STK38 (UniProt Q15208)
inactive: [1] 0.029 | [2] -0.024 | [3] 0.036 | [4] -0.009 | [5] 0.007 | [6] -0.006 | [7] -0.038 | [8] -0.01 | [9] -0.001 | [10] 0.146

TAMM41 isoform 3 (UniProt Q96BW9)
Chain of UniProt Q96BW9 (Q96BW9 whole entry, looked up): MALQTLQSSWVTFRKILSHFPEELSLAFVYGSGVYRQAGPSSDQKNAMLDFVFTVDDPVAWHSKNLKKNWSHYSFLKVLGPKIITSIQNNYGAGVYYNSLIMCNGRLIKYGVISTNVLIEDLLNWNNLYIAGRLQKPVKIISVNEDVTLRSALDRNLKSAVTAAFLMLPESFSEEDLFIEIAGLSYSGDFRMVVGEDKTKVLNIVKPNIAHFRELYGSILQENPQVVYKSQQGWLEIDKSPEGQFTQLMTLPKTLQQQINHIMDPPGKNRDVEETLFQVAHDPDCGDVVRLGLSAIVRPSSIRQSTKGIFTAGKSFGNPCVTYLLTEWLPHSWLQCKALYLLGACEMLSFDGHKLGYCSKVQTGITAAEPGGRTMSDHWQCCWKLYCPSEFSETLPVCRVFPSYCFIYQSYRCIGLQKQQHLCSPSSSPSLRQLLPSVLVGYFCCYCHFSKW
inactive: [1] -0.027 | [2] -0.09 | [3] -0.009 | [4] -0.122 | [5] 0.019 | [6] -0.169 | [7] -0.025 | [8] 0.112 | [9] 0.021 | [10] 0.027

SLC4A2 (UniProt P04920)
Chain of UniProt P04920 (P04920 whole entry, looked up): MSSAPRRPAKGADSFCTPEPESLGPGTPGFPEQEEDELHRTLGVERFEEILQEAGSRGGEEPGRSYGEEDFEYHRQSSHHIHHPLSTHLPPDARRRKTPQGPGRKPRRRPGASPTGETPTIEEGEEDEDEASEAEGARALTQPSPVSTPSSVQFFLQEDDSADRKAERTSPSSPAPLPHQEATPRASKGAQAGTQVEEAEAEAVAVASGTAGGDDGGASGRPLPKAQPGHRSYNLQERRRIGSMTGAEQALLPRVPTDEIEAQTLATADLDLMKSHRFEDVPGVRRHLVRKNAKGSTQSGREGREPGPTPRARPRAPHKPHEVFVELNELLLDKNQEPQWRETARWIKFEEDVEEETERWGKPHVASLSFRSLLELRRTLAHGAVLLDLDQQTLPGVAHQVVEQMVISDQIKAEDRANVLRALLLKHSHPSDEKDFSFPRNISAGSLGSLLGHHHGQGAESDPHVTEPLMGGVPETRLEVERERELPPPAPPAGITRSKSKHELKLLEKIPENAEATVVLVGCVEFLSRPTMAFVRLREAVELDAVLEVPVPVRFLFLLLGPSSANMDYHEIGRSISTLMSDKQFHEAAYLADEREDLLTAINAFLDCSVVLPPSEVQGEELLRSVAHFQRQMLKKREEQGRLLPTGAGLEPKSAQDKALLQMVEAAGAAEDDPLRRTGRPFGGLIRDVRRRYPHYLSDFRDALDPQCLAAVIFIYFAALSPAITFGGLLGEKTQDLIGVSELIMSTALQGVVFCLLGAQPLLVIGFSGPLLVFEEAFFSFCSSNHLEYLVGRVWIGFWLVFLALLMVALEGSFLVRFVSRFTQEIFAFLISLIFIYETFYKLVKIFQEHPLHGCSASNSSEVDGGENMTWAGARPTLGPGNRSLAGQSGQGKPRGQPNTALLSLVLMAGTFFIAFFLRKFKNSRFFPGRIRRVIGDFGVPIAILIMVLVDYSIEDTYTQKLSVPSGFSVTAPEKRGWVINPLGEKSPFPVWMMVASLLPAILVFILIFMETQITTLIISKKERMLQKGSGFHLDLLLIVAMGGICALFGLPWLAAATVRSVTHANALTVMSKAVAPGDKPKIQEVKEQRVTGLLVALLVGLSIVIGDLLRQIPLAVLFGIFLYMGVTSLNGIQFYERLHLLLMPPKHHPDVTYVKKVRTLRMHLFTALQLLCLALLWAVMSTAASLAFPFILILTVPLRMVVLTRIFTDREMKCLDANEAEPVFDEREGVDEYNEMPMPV
inactive: [1] -0.088 | [2] -0.041 | [3] 0 | [4] -0.002 | [5] -0.016 | [6] 0.051 | [7] -0.081 | [8] -0.003 | [9] -0.023 | [10] 0.128

SRI (UniProt P30626)
Chain of UniProt P30626 (P30626 whole entry, looked up): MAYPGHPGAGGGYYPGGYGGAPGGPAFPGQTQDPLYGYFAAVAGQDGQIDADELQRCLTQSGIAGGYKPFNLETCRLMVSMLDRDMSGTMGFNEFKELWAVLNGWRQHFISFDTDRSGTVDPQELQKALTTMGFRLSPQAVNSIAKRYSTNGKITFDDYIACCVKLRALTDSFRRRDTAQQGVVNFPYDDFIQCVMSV
inactive: [1] -0.015 | [2] 0.053 | [3] 0.133 | [4] -0.031 | [5] -0.035 | [6] -0.109 | [7] 0.01 | [8] 0.023 | [9] 0.008 | [10] -0.04
